In PubChem BioAssay (NCATS):
Results filed as inconclusive are left out. Entries that show only a call come without a potency. Activity calls are given as the source filed them. Unless noted, calls follow the shape of the dose curve; as a rule, active = well fitted curve in the direction sought with a large enough effect; inconclusive = small, poorly fitted or top-dose-only effect, or another doubt; inactive = no such curve, though single readings can be large; an effect the other way counts as inactive or inconclusive.

What was measured:
[1] = qHTS for Inhibitors of Ubiquitin-specific Protease USP2a Using CHOP2 as the Reporter: K633 Counterscreen (AID 652168); also: series mostly up to about 57 µM
Method in brief: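 Cell-free interference counterscreen without USP2a: compounds pinned into enzyme-free buffer (20 mM Tris pH 8, 2 mM beta-mercaptoethanol, 0.05% Chaps), then DiUb K48-4IQF substrate added (100 nM stock); fluorescence read kinetically, Ex 525/Em 598.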

[2] = qHTS for Inhibitors of Ubiquitin-specific Protease USP2a Using CHOP2 as the Reporter: Cytotox Assay (AID 652170); also: nearly all actives have a fitted effect of over 70% in size; also: potency is read from the fitted curve at half-maximal effect
Method in brief: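 HCT116 human colon cancer cells, 600 per well in DMEM with 10% FBS, exposed to compounds for 72 hr at 37 deg C. ATP measured by CellTiter-Glo luminescence, normalized to DMSO cells and no-cell background.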

[3] = biological target: Ubiquitin carboxyl-terminal hydrolase 2 (Homo sapiens) (UniProt O75604); assay: qHTS for Inhibitors of Ubiquitin-specific Protease USP2a Using CHOP2 as the Reporter: K484 Substrate (AID 652173);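 also: cleavage of internally quenched K48 di-ubiquitin substrate measured as rising fluorescence over time; nearly all actives have a fitted effect of over 70% in size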; also: potency is read from the fitted curve at half-maximal effect
Sequence of Ubiquitin carboxyl-terminal hydrolase 2 (Homo sapiens) (O75604 whole entry, looked up): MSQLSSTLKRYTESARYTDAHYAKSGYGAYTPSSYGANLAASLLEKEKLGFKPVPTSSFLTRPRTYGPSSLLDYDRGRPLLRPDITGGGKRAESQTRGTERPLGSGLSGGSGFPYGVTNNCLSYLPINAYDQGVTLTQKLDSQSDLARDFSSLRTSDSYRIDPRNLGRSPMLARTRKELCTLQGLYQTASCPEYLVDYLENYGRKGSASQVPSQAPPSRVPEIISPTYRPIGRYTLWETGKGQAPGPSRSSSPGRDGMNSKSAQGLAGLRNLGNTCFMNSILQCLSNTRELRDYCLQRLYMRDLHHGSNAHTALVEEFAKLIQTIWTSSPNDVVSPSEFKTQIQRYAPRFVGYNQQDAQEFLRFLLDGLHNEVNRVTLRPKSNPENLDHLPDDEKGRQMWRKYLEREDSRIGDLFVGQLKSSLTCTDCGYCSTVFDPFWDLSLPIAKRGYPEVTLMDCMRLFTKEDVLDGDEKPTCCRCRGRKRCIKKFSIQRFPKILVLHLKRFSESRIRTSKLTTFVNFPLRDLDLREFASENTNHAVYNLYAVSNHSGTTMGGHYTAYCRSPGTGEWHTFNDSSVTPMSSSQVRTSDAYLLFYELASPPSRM
Method in brief: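 USP2 (dispensed at 5 nM) was pinned with compounds, then DiUb K48 internally quenched fluorescent substrate (dispensed at 100 nM) was added. The buffer was 20 mM Tris pH 8, 2 mM beta-mercaptoethanol and 0.05% CHAPS. Cleavage was read kinetically as rising fluorescence, Ex 525/Em 598.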

[4] = biological target: Calcium and integrin-binding protein 1 (Homo sapiens) (UniProt Q99828); assay: Primary qHTS for Identification of Calcium Integrin Binding Protein 1 (CIB1) Competitor (AID 1508620);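 also: GST tagged CIB1 binding a fluorescein labelled alphaIIb integrin peptide tracer; top concentration of the series differs between compounds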
Sequence of Calcium and integrin-binding protein 1 (Homo sapiens) (Q99828 whole entry, looked up): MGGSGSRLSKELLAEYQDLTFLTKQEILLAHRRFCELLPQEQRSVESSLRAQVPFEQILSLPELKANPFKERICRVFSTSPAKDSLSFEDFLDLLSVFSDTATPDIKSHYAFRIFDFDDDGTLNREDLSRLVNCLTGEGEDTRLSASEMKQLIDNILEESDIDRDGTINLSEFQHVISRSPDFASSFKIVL
Method in brief: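 CIB1-GST (1 uM final) and compound incubated 15 min at room temperature before adding FITC-alphaIIb peptide tracer (100 nM final). Competition for binding read by fluorescence polarization (ex 480, em 540) after another 15 min at room temperature.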

[5] = biological target: Mitogen-activated protein kinase 10 (Mus musculus) (UniProt Q61831); assay: JNK3 AlphaScreen Assay (AID 530; active = well fitted curve in either direction with a large enough effect, not every such curve was filed as active;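 also: kinase came from lysate of stimulated human HepG2 cells; signal reports phosphorylation of biotinylated GST-cJun 1-79 at Ser73 with 10 µM ATP; series mostly up to about 57 µM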)
Method in brief: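 Compound titrations were preincubated 15 minutes at room temperature with substrate, antibody and pre-activated JNK3-containing HepG2 lysate. Reactions were started with 10 uM ATP and stopped with EDTA-containing bead buffer for AlphaScreen detection.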

[6] = biological target: Cytochrome P450 3A4 (Homo sapiens) (UniProt P08684); assay: qHTS Assay for Activators of Cytochrome P450 3A4 (AID 885); also: nearly all actives have a fitted effect of over 65% in size
Sequence of Cytochrome P450 3A4 (Homo sapiens) (P08684 whole entry, looked up): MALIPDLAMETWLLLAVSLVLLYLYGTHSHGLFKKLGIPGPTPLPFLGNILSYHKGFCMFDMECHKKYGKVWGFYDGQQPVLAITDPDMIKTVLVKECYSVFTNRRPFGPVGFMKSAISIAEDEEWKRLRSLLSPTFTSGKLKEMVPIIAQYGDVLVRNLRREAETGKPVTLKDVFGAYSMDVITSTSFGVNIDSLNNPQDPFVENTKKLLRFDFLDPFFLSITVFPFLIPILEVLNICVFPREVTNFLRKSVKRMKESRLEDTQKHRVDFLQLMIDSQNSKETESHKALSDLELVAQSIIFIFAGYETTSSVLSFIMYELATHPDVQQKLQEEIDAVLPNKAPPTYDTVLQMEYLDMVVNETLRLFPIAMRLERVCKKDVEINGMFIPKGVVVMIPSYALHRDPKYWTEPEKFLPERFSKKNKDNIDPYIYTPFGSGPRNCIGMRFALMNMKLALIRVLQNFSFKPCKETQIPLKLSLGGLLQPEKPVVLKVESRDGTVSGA
Method in brief: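 20nM CYP3A4 + 25uM Luciferin-PPXE (=KM), 200mM KPO4; cpd 10 min RT; NADPH regen, 60 min RT; stop w/ detection buffer, 20 min; luminescence. Normalized to 57 uM ketoconazole.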

[7] = qHTS for Inhibitors of the vitamin D receptor (VDR): Hit Validation using a Texas Red Assay (AID 602201); also: potency is read from the fitted curve at half-maximal effect
Text: The vitamin D receptor (VDR) is a ligand-activated transcription factor and is partially responsible for the regulation of the endocrine system. This includes the transcriptional regulation of genes involved in the production of the parathyroid hormone (PTH) and the regulation of the blood calcium level. High levels of PHT can cause hypercalcemia in the case of primary and tertiary hyperparathyroidism. The VDR-mediated gene regulation, activated by its ligand 1,25-dihydroxyvitamin D3 (1,25-(OH)2D3), is governed by the recruitment of coactivators. Our hypothesis is that small molecules, with the ability to inhibit the interaction between VDR and certain coactivators, are able to selectively modulate VDR-mediated transcription. […]
In a collaboration between the University of Wisconsin, Milwaukee and the NIH Chemical Genomics Center (NCGC) a HTS-compatible enzymatic assay was developed. The assay uses fluorescence polarization as its read-out to measure the inhibition between VDR and coregulator peptide SRC2-3 exerted by small molecules. […]
Four microliter of either 1.5 uM VDR-LBD, […] LG19078, and 7 nM Texas Red (all final concentrations) in columns 1, 2, and 5 to 48 or 7 nM Texas Red in columns 3 and 4 are dispensed into black medium-binding solid bottom Greiner plates. […] It is then read on the Envision for a fluorescent polarization read-out (Ex 595 nm/Em 615 nm)

CCNC(=O)C1CCC(C(=O)Nc2ccc([S+](=O)([O-])Nc3nccs3)cc2)CC1 (configuration not stated)
outcome [1]: inactive | Potency [2]: inactive | Potency [3]: inactive | Potency [4]: inactive

CCCn1c(-c2ccc(F)cc2)nc2c(NCCCN(CC)CC)nc(C)nc21
outcome [5]: inactive | Potency [6]: inactive | Potency [4]: inactive

O=C(Nc1ccc(S(=O)(=O)Nc2nc(-c3ccccc3)cs2)cc1)c1ccc2ccccc2c1
outcome [1]: inactive | Potency [2]: inactive | Potency [3]: 2.43 µM (active) | Potency [4]: inactive

Cc1ccc(S(=O)(=O)Nc2cnccc2C(=O)Nc2ccccc2)cc1
outcome [1]: inactive | Potency [4]: inactive

O=C(Cc1nc2ccc(Cl)cc2[nH]1)Nc1ccc(S(=O)(=O)Nc2nccs2)cc1
outcome [1]: inactive | Potency [2]: inactive | Potency [3]: 30.6 µM (active) | Potency [4]: inactive

Cc1nc(NCc2ccccc2)c2nc(-c3ccccc3)n(CCN(C)C)c2n1
outcome [5]: inactive | Potency [6]: inactive | Potency [4]: inactive

O=C(Nc1ccc(S(=O)(=O)Nc2nccs2)cc1)C1CCC2(CC1)CC2
outcome [1]: inactive | Potency [4]: inactive

CCCn1c(-c2ccc(F)cc2)nc2c(NCCCN(CCO)CCO)nc(C)nc21
outcome [5]: inactive | Potency [6]: inactive | Potency [4]: inactive

O=S(=O)(Nc1ccc(S(=O)(=O)Nc2nccs2)cc1)c1ccc2ccccc2c1
outcome [1]: inactive | Potency [4]: inactive

CCN(CC)CCCn1c(-c2ccccc2)nc2c(NCc3ccccc3)nc(C)nc21
outcome [5]: inactive | Potency [6]: inactive | Potency [4]: inactive

CCOC(=O)c1csc(NC(=O)c2ccncc2NS(=O)(=O)c2ccc(C)cc2)n1
outcome [1]: inactive | Potency [2]: inactive | Potency [3]: 21.7 µM (active) | Potency [4]: inactive

CCCCNc1nc(C)nc2c1nc(-c1ccccc1)n2CCCN(C)C
outcome [5]: inactive | Potency [6]: inactive | Potency [4]: inactive

N#Cc1cccc(S(=O)(=O)Nc2cnccc2C(=O)Nc2nc(-c3ccccc3)cs2)c1
outcome [1]: inactive | Potency [2]: inactive | Potency [3]: 2.17 µM (active) | Potency [4]: inactive

O=C(Nc1ccc([S+](=O)([O-])Nc2nccs2)cc1)c1ccccn1
outcome [1]: inactive | Potency [2]: inactive | Potency [3]: inactive | Potency [4]: inactive

CCN(CC)CCCC(C)n1c(-c2ccccc2)nc2c(N3CCOCC3)nc(C)nc21 (configuration not stated)
outcome [5]: inactive | Potency [6]: inactive | Potency [4]: inactive

CCN(CC)CCCC(C)n1c(-c2ccccc2)nc2c(NCCOC)nc(C)nc21 (configuration not stated)
outcome [5]: inactive | Potency [6]: inactive | Potency [4]: inactive

CCCn1c(-c2ccc(F)cc2)nc2c(NCCN(CC)CC)nc(C)nc21
outcome [5]: inactive | Potency [6]: inactive | Potency [4]: inactive

CCCn1c(C)nc2c(Nc3ccccc3)nc(C)nc21
outcome [5]: inactive | Potency [6]: inactive | Potency [4]: inactive

O=c1[nH]c(CN2CCOCC2)nc2sc3c(c12)CCCC3
outcome [1]: inactive | Potency [2]: inactive | Potency [3]: inactive | Potency [4]: inactive

Cc1ccc(S(=O)(=O)Nc2cnccc2C(=O)Nc2ccc(-n3cncn3)cc2)cc1
outcome [1]: inactive | Potency [2]: inactive | Potency [4]: inactive

O=C(Nc1ccc([S+](=O)([O-])Nc2nccs2)cc1)c1ccn[nH]1
outcome [1]: inactive | Potency [2]: inactive | Potency [3]: inactive | Potency [4]: inactive

CCN1CCCC1Cn1c(-c2ccccc2)nc2c(NCCOC)nc(C)nc21 (configuration not stated)
outcome [5]: inactive | Potency [6]: inactive | Potency [4]: inactive

Cc1ccc(S(=O)(=O)Nc2cnccc2C(=O)Nc2ccc(-c3nc4ccccc4[nH]3)cc2)cc1
outcome [1]: inactive | Potency [2]: inactive | Potency [3]: 2.17 µM (active) | Potency [4]: inactive

CC1CC1C(=O)Nc1ccc([S+](=O)([O-])Nc2nccs2)cc1 (configuration not stated)
outcome [1]: inactive | Potency [2]: inactive | Potency [3]: inactive | Potency [4]: inactive

COCCN(CCOC)c1nc(C)nc2c1nc(-c1ccccc1)n2CC1CCN(C)CC1
outcome [5]: inactive | Potency [6]: inactive | Potency [4]: inactive

Cc1ccc(-c2csc(NC(=O)c3ccccc3NS(=O)(=O)c3ccc(C)cc3)n2)cc1
outcome [1]: inactive | Potency [2]: 16.6 µM (active) | Potency [3]: 1.93 µM (active) | Potency [4]: inactive

O=C(Cc1ccccc1)Nc1sc2c(c1C(=O)Nc1ccc(Cl)cc1)CCCC2
Potency [7]: 4.47 µM (active) | Potency [4]: inactive

Cc1ccc(S(=O)(=O)Nc2cnccc2C(=O)NCc2ccccc2)cc1
outcome [1]: inactive | Potency [2]: inactive | Potency [4]: inactive

Cc1ccc(NC(=O)c2ccncc2NS(=O)(=O)c2ccc(C)cc2)cc1
outcome [1]: inactive | Potency [2]: inactive | Potency [4]: inactive

Cc1cccc2c(C(=O)O)cc(Cl)nc12
outcome [1]: inactive | Potency [2]: inactive | Potency [3]: inactive | Potency [4]: inactive

O=S(=O)(Nc1nc(CN2CCOCC2)nc2sc3c(c12)CCC3)c1ccc2c(c1)OCCO2
outcome [1]: inactive | Potency [2]: inactive | Potency [3]: inactive | Potency [4]: inactive
